Drawing on PubChem BioAssay (EPA / NIEHS), this text covers AC50 and outcome for 33 compounds.

Where a structure was tested more than once in an assay, its records may differ in their call. Active and inactive are the calls of the source. Rule for the calls: active = hit-call score of the fitted dose curve at least 0.9, where 1 is the maximum; inactive = score below 0.9.

Read-out in the first assay: Monokine induced gamma interferon (MIG), CXCL9 (gene 4283)
Description: BSK_hDFCGF_MIG: BioMAP Diversity Plus: hDFCGF Assay for Monokine induced gamma interferon (MIG) Biomarker Activity (AID 2283063). The conditions noted are these: primary human foreskin fibroblasts; actives raise or lower the signal. Put shortly: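 MIG signal, determined by ELISA, reflects 24 h chemical exposure of human skin primary fibroblasts. DMSO serves as negative control and baseline.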
As for `CCCCCCCCCCCCc1cccc(S(=O)(=O)O)c1`, the AC50 was 27.6 µM (active).
Consider `CC(C)N(C(=O)CCl)c1ccccc1`, for which the AC50 is 3.85 µM (active).
The same measure, in the same setting: in the case of `CN(C)C(=S)S` it was 21.6 µM (active).
On to `Oc1c(Br)cc(Br)cc1Br`, for which the result was inactive.
For the compound `C[C@]12CC[C@@H](O)C[C@@H]1CC[C@@H]1[C@@H]2CC[C@]2(C)C(=O)CC[C@@H]12`, the result was inactive.
Consider `O=C(O)COc1cc(Cl)c(Cl)cc1Cl`, for which the result was inactive.
On the same count and under the same terms, then `Cc1ccc(OP(=O)(Oc2ccc(C)cc2C)Oc2ccc(C)cc2C)c(C)c1`, with “inactive”; and `C=CC(Cl)CCl` (stereo not given), with “inactive”.
Turning to `[Cl][Sn]([c]1ccccc1)([c]1ccccc1)[c]1ccccc1`, the concentration at half-maximal activity (AC50) is 0.0855 µM (active).
On to `COc1ccccc1N`, for which the outcome was inactive.
The same measure, in the same setting: in the case of `Cc1cccc(OP(=O)(Oc2cccc(C)c2)Oc2cccc(C)c2)c1` it was “inactive”; in that of `N#Cc1cccnc1`, “inactive”.
With `OC(Cc1ccccc1Cl)(Cn1[nH]cnc1=S)C1(Cl)CC1` (stereo not given), the AC50 was 33.3 µM (active).
On to `CC1(C)[C@H](C(=O)O[C@H](C#N)c2cccc(Oc3ccccc3)c2)[C@@H]1/C=C(\Cl)C(F)(F)F`, for which the result was inactive.
Still for that read-out and setting: in the case of `CCCCCCCCCCCCN(C)C` it was “inactive”.
As for `OCCCCO`, the outcome was inactive.
The same measure, in the same setting: then `Nc1ccc(N)cc1`, with “inactive”; and `COCC(=O)N(c1c(C)cccc1C)[C@H](C)C(=O)OC`, with “inactive”.
Same read-out and setting: then `CCOP(=S)(OCC)OP(=S)(OCC)OCC`, with “inactive”; and `Clc1cccc(Cl)c1`, with “inactive”.
As to `OC(Cc1ccccc1Cl)(Cn1cncn1)C1(Cl)CC1` (stereo not given), the outcome was inactive.
On the same count and under the same terms, then `Clc1cccc(Cl)c1Cl`, with “inactive”; and `NC(=O)CCl`, with “inactive”.
As for `O=C(N[C@H]1CN2CCC1CC2)c1ccc2c(c1)OCCO2`, the outcome was inactive.
On the same count and under the same terms, in the case of `c1ccc(-c2cccc(-c3ccccc3)c2)cc1` it was “inactive”; in that of `Cc1c([N+](=O)[O-])c(C)c([N+](=O)[O-])c(C(C)(C)C)c1[N+](=O)[O-]`, “inactive”; in that of `CCCCN(CCCC)C(=S)[S-].CCCCN(CCCC)C(=S)[S-].[Ni+2]`, “inactive”.
Still for that read-out and setting: in the case of `O=C(CCl)NCO` it was “inactive”; in that of `Cc1cc(Cl)ccc1N`, “inactive”; in that of `Oc1cc(Cl)c(Cl)cc1Cl`, “inactive”.
Regarding `CCOC(=O)CCN(SN(C)C(=O)Oc1cccc2c1OC(C)(C)C2)C(C)C`, the AC50 was 29.9 µM (active).
As to `CCCCOC(=O)COC(=O)c1ccccc1C(=O)OCCCC`, the result was inactive.
Take `N#CCCC(Br)(C#N)CBr` (stereo not given): the AC50 is 6.19 µM (active).

Read-out in a further assay: Matrix Metallopeptidase 1 (MMP1), MMP1 (gene 4312)
In words: BSK_hDFCGF_MMP1: BioMAP Diversity Plus: hDFCGF Assay for Matrix Metallopeptidase 1 (MMP1) Biomarker Activity (AID 2283064). The note with it: primary human foreskin fibroblasts; actives raise or lower the signal. An outline of the steps:
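hDFCGF primary fibroblasts (human foreskin); chemical added; 24 h; MMP1 by ELISA; bidirectional fit vs DMSO.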
On to `CCCCCCCCCCCCc1cccc(S(=O)(=O)O)c1`, for which the AC50 is 28.3 µM (active).
On the same count and under the same terms, in the case of `CC(C)N(C(=O)CCl)c1ccccc1` it was 11.4 µM (active); in that of `CN(C)C(=S)S`, 36.9 µM (active).
For `Oc1c(Br)cc(Br)cc1Br`, the outcome was inactive.
Same read-out and setting: then `O=C(O)COc1cc(Cl)c(Cl)cc1Cl`, with “inactive”.
As for `Cc1ccc(OP(=O)(Oc2ccc(C)cc2C)Oc2ccc(C)cc2C)c(C)c1`, the AC50 was 10.3 µM (active).
With `Cc1cccc(OP(=O)(Oc2cccc(C)c2)Oc2cccc(C)c2)c1`, the result was inactive.
On the same count and under the same terms, in the case of `N#Cc1cccnc1` it was “inactive”; in that of `OC(Cc1ccccc1Cl)(Cn1[nH]cnc1=S)C1(Cl)CC1` (stereo not given), “inactive”.
On to `CC1(C)[C@H](C(=O)O[C@H](C#N)c2cccc(Oc3ccccc3)c2)[C@@H]1/C=C(\Cl)C(F)(F)F`, for which the AC50 is 0.0141 µM (active) and the result was inactive.
In the case of `CCCCCCCCCCCCN(C)C`, the result was inactive.
The same measure, in the same setting: then `OCCCCO`, with “inactive”; and `Nc1ccc(N)cc1`, with “inactive”; and `COCC(=O)N(c1c(C)cccc1C)[C@H](C)C(=O)OC`, with “inactive”.
The same measure, in the same setting: then `CCOP(=S)(OCC)OP(=S)(OCC)OCC`, with “inactive”; and `Clc1cccc(Cl)c1`, with “inactive”; and `OC(Cc1ccccc1Cl)(Cn1cncn1)C1(Cl)CC1` (stereo not given), with “inactive”.
Same read-out and setting: then `Clc1cccc(Cl)c1Cl`, with “inactive”; and `NC(=O)CCl`, with “inactive”; and `O=C(N[C@H]1CN2CCC1CC2)c1ccc2c(c1)OCCO2`, with “inactive”.
As to `c1ccc(-c2cccc(-c3ccccc3)c2)cc1`, the AC50 was 5.57 µM (active).
For the compound `Cc1c([N+](=O)[O-])c(C)c([N+](=O)[O-])c(C(C)(C)C)c1[N+](=O)[O-]`, the outcome was inactive.
For `CCCCN(CCCC)C(=S)[S-].CCCCN(CCCC)C(=S)[S-].[Ni+2]`, the outcome was inactive.
Still for that read-out and setting: then `O=C(CCl)NCO`, with “inactive”; and `Cc1cc(Cl)ccc1N`, with “inactive”.
Same read-out and setting: in the case of `Oc1cc(Cl)c(Cl)cc1Cl` it was “inactive”; in that of `CCOC(=O)CCN(SN(C)C(=O)Oc1cccc2c1OC(C)(C)C2)C(C)C`, “inactive”.

Read-out in another assay: Vascular cell adhesion molecule 1 (VCAM1), VCAM1 (gene 7412)
In words: BSK_hDFCGF_VCAM1: BioMAP Diversity Plus: hDFCGF Assay for Vascular cell adhesion molecule 1 (VCAM1) Biomarker Activity (AID 2283065).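 For AC50: VCAM-1 protein level quantified by ELISA after 24 h chemical exposure.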 The conditions noted are these: primary human foreskin fibroblasts; actives raise or lower the signal. An outline of the steps:
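Cells are dosed, cultured for 24 h, then VCAM-1 is quantified by ELISA; signal increases and decreases are both fitted relative to DMSO.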
Consider `CCCCCCCCCCCCc1cccc(S(=O)(=O)O)c1`, for which the AC50 is 12 µM (active).
`CC(C)N(C(=O)CCl)c1ccccc1`: the AC50 is 1.43 µM (active).
Regarding `CN(C)C(=S)S`, the AC50 was 11.2 µM (active).
Turning to `Oc1c(Br)cc(Br)cc1Br`, the result was inactive.
The same measure, in the same setting: then `C[C@]12CC[C@@H](O)C[C@@H]1CC[C@@H]1[C@@H]2CC[C@]2(C)C(=O)CC[C@@H]12`, with “inactive”; and `O=C(O)COc1cc(Cl)c(Cl)cc1Cl`, with “inactive”; and `Cc1ccc(OP(=O)(Oc2ccc(C)cc2C)Oc2ccc(C)cc2C)c(C)c1`, with “inactive”.
`C=CC(Cl)CCl` (stereo not given): the outcome was inactive.
On to `[Cl][Sn]([c]1ccccc1)([c]1ccccc1)[c]1ccccc1`, for which the AC50 is 0.0996 µM (active).
Turning to `COc1ccccc1N`, the result was inactive.
Consider `Cc1cccc(OP(=O)(Oc2cccc(C)c2)Oc2cccc(C)c2)c1`, for which the outcome was inactive.
On the same count and under the same terms, in the case of `N#Cc1cccnc1` it was “inactive”.
With `OC(Cc1ccccc1Cl)(Cn1[nH]cnc1=S)C1(Cl)CC1` (stereo not given), the AC50 is 17.8 µM (active).
Consider `CC1(C)[C@H](C(=O)O[C@H](C#N)c2cccc(Oc3ccccc3)c2)[C@@H]1/C=C(\Cl)C(F)(F)F`, for which the outcome was inactive.
On the same count and under the same terms, in the case of `CCCCCCCCCCCCN(C)C` it was “inactive”; in that of `OCCCCO`, “inactive”.
Same read-out and setting: in the case of `Nc1ccc(N)cc1` it was “inactive”; in that of `COCC(=O)N(c1c(C)cccc1C)[C@H](C)C(=O)OC`, “inactive”.
As to `CCOP(=S)(OCC)OP(=S)(OCC)OCC`, the concentration at half-maximal activity (AC50) is 30.4 µM (active).
As to `Clc1cccc(Cl)c1`, the result was inactive.
On the same count and under the same terms, then `OC(Cc1ccccc1Cl)(Cn1cncn1)C1(Cl)CC1` (stereo not given), with “inactive”; and `Clc1cccc(Cl)c1Cl`, with “inactive”; and `NC(=O)CCl`, with “inactive”.
The same measure, in the same setting: then `O=C(N[C@H]1CN2CCC1CC2)c1ccc2c(c1)OCCO2`, with “inactive”.
In the case of `c1ccc(-c2cccc(-c3ccccc3)c2)cc1`, the AC50 was 12.4 µM (active).
With `Cc1c([N+](=O)[O-])c(C)c([N+](=O)[O-])c(C(C)(C)C)c1[N+](=O)[O-]`, the outcome was inactive.
With `CCCCN(CCCC)C(=S)[S-].CCCCN(CCCC)C(=S)[S-].[Ni+2]`, the outcome was inactive.
The same measure, in the same setting: then `O=C(CCl)NCO`, with “inactive”; and `Cc1cc(Cl)ccc1N`, with “inactive”.
With `Oc1cc(Cl)c(Cl)cc1Cl`, the AC50 was 7.54 µM (active).
For `CCOC(=O)CCN(SN(C)C(=O)Oc1cccc2c1OC(C)(C)C2)C(C)C`, the AC50 was 29.7 µM (active).
`CCCCOC(=O)COC(=O)c1ccccc1C(=O)OCCCC`: the AC50 was 26.6 µM (active) and the result was inactive.
On to `N#CCCC(Br)(C#N)CBr` (stereo not given), for which the AC50 was 3.74 µM (active).

What is called AC50 is the midpoint of the concentration-response curve, whichever way the signal moves.
